This is an account of results in ChEMBL document CHEMBL3988442, “University of Dundee, Small-Polar-MMV Screening Library” (2021).

About 13,000 (27%) of roughly 48,000 compounds showed an effect of 50% or more. Some of the results follow.

This assay relates to Wolbachia pipientis. The experiment in a line: Anti-Wolbachia Cell-Based Screen. It is filed as functional. Set-up: scale not given: in the data most compounds retested in dose-response had high values. Conditions: 5 µM.
In the case of `Cc1cc(CNC(=O)Nc2ccc(C(=O)NC3CC3)cc2)no1`, the “Percent Effect” value is on record as 1.867%. In the case of `O=C(c1ccc2cc[nH]c2c1)N1CCCN(Cc2cscn2)CC1`, the “Percent Effect” value was found to be 102.9%. For `O=C(C1CC1)N1C[C@H]2CCCN(S(=O)(=O)c3cccc(F)c3)[C@H]2C1`, the “Percent Effect” value worked out at 149%. In the case of `Cc1ccc(Sc2ccc(N3CCC(C(=O)O)CC3)nn2)cc1`, the “Percent Effect” value was 6.07%.

For `Cc1nc2cc(F)cc(C(=O)N3CCN(CCO)CC3)c2nc1C`, the “Percent Effect” value is reported as -10.5%.

Take `Fc1ccc(CN2CCc3ncnc(C4CCOC4)c3CC2)cc1.O=C(O)C(F)(F)F` (stereo not drawn): the “Percent Effect” value was determined as -4.98%. With `CCc1ncnc2c1CCN(CCOC)CC2.O=C(O)C(F)(F)F`, the “Percent Effect” value is reported as 104.9%. In the case of `CCn1nccc1S(=O)(=O)N1CCC2(CCCN(C(C)C)C2=O)C1` (stereo not drawn), the “Percent Effect” value was -32.08%. Consider `COc1ccc(COCC(O)CNC(=O)c2cccnc2)cc1` (stereo not drawn), for which the “Percent Effect” value was 15.02%. For `Cc1nc(CN2CCCCC2Cn2cncn2)nc2ccccc12` (stereo not drawn), the “Percent Effect” value is recorded as 1.919%. `O=C(CCc1ccccc1)N1CCN(C(=O)c2ccc[nH]2)CC1`: the “Percent Effect” value is 0.009024%. On to `O=C(c1cnn2c1OCCC2)N1CCN(C/C=C/c2ccccc2)CC1`, for which the “Percent Effect” value worked out at 8.023%. For `Cc1cc(NC(=O)CNC(C)(C)c2ccc3c(c2)OCO3)on1` the value was 4.007%; for `COCc1cc(O)nc(C2CCCN(Cc3cccc(OC)c3)C2)n1` (stereo not drawn), 123.8%. `CC(=O)N1CC(=O)N(c2ccccc2)CC12CCN(Cc1cccs1)C2.O=C(O)C(F)(F)F` (stereo not drawn): the “Percent Effect” value is given as 4.365%. For the compound `Cc1c(CN2CCCCC2)c(O)n(CCCO)c(=O)c1C#N`, the “Percent Effect” value was 106.4%. Take `Cc1[nH]c(=O)c(C#N)cc1C(=O)N1C[C@@H](CN2CCCC2)C[C@H](CO)C1`: the “Percent Effect” value is recorded as 10.61%. Turning to `CCN(CC)S(=O)(=O)N1CCCN(CC(=O)NC(C)C)CC1`, the “Percent Effect” value is -10.54%. In the case of `CCN(CC)CCNC(=O)c1cnc(C(C)(C)C)s1`, the “Percent Effect” value is given as -7.701%.

For `CCN1C(=O)CCC12CCN(S(=O)(=O)c1ccc(C#N)cc1)CC2`, the “Percent Effect” value is on record as 5.403%. For `O=S(=O)(CCNCc1ccc(Cl)cc1)N1CCOCC1`, the “Percent Effect” value was -1.046%. Take `CCN(CC)C(CNCc1ccc(O)cc1)c1ccco1` (stereo not drawn): the “Percent Effect” value is 0.1551%. Regarding `O[C@@H]1CN(c2nc3ccccc3o2)CC[C@H]1c1ccc2c(c1)OCO2`, the “Percent Effect” value came out at 107.9%.

Regarding `Cc1cc(NC(=O)CNCc2csc(-c3cnccn3)n2)ccc1Cl`, the “Percent Effect” value was -4.536%. For `Cc1ccccc1OCCN(C)Cc1noc(CC(C)C)n1` the value was -23.34%. For `CC(C)Cc1n[nH]c(C2CC(=O)N(CC(C)C)C2)n1` (stereo not drawn), the “Percent Effect” value is reported as -3.52%. For the compound `CNC(=O)c1nc(CN2CCOC(C(F)(F)F)C2)no1` (stereo not drawn), the “Percent Effect” value is recorded as -14.11%. Regarding `CCc1cnc2c(c1Nc1ccccc1OC)c(=O)n(C)c(=O)n2C`, the “Percent Effect” value is on record as 117.3%. `COCCn1cc(C(=O)N2CCCC(n3cncn3)C2)ccc1=O` (stereo not drawn): the “Percent Effect” value is recorded as -8.291%. As to `CCC(C)Sc1ncc(-c2c(C#N)c(N)nc3c2COCC3)cn1` (stereo not drawn), the “Percent Effect” value is on record as 95.02%.

For the compound `Cc1ccc(-c2nc(CN3CCC(C(=O)N(C)C)CC3)cs2)o1`, the “Percent Effect” value is given as 9.027%. As to `Cc1ncsc1CN1CC[C@H]2OCC[C@@]2(C(=O)NC2CC2)C1.O=C(O)C(F)(F)F`, the “Percent Effect” value was 0.183%. With `COc1ccc(Cl)cc1CN(C)CC(=O)/N=c1\cc[nH]n1C(C)C1CC1` (stereo not drawn), the “Percent Effect” value is given as -13.95%.

Take `N#CC1(NC(=O)Cn2nnc(-c3cc4ccccc4o3)n2)CCCC1`: the “Percent Effect” value amounted to 6.129%. `CCN(CC)C(=O)Cn1cc(C(=O)NCCc2nc(C)c(C)s2)nn1`: the “Percent Effect” value was determined as -0.7768%. For the compound `CCOC(=O)[C@]12CCCN(Cc3nccs3)C[C@H]1CN(CC(C)C)C2.O=C(O)C(F)(F)F.O=C(O)C(F)(F)F`, the “Percent Effect” value is 11.11%.

For `CCCN(C(=O)c1ccncc1)c1nc2c(s1)CCc1c-2cnn1C`, the “Percent Effect” value amounted to 62.27%. Consider `CN(C)C(=O)C1CCC2(CCN(C(=O)Nc3ccccc3)CC2)O1` (stereo not drawn), for which the “Percent Effect” value amounted to 111.7%. On to `COc1ccc(-c2noc([C@@H]3C[C@@H](O)CN3C3CCOCC3)n2)cc1`, for which the “Percent Effect” value is 13.77%. As for `Cn1cc(-c2nc(CNCCn3cccn3)cs2)cn1`, the “Percent Effect” value is reported as 1.057%.

As for `CN(CC1(CO)CCC1)C(=O)C1CCC(=O)N(Cc2ccc(Cl)cc2)C1` (stereo not drawn), the “Percent Effect” value is reported as 0.1062%. In the case of `N#CCCN(Cc1ccco1)C(=O)CN1CCCC1c1cccs1` (stereo not drawn), the “Percent Effect” value came out at -7.66%. The value for `CO[C@H]1CN(Cc2cc(F)ccc2F)CC[C@@]12CCCO2` was 118.4%.

For `CNc1cccc(C2CCCN(C(=O)c3cccnc3)C2)n1` (stereo not drawn), the “Percent Effect” value is given as 119.9%. On to `Cc1cnc(CN2CCN(C(C)c3nc(C4CC4)no3)CC2)cn1` (stereo not drawn), for which the “Percent Effect” value is recorded as 13.95%. Turning to `Cl.Fc1ccc(F)c(CN2CCC(c3cc4ncccc4cn3)CC2)c1`, the “Percent Effect” value came to 84.15%. Consider `Cc1nc(CN2CCN(C(=O)c3cc(C4CC4)on3)CC2)cs1`, for which the “Percent Effect” value worked out at -4.93%.

Regarding `Cc1cc(CC(C)Nc2ncnc3cccc(F)c23)[nH]n1` (stereo not drawn), the “Percent Effect” value is given as -16.45%. As to `O=S(=O)(c1cccnc1)N1CCCC1COc1ccccc1` (stereo not drawn), the “Percent Effect” value is reported as -14.29%.

Regarding `CCn1nc(C)cc1C(=O)N1C[C@@H]2C[C@@H](C)O[C@@H]2C1.O=C(O)C(F)(F)F`, the “Percent Effect” value is given as 99.49%. Consider `CCOc1cccc(C2CC(=O)NCc3nc(N(C)C)sc32)c1` (stereo not drawn), for which the “Percent Effect” value is on record as 5.085%. As to `O=C1CCOC[C@]2(CN(Cc3ccccc3)C[C@H]2c2ccccc2)N1`, the “Percent Effect” value was 85.32%.

Regarding `CCCOC1CCCN(Cc2nc(-c3cccs3)oc2C)C1` (stereo not drawn), the “Percent Effect” value was 5.158%.

In the case of `OCCNc1nccc(-c2c[nH]nc2-c2ccco2)n1`, the “Percent Effect” value was found to be 131.5%. As to `Cc1cnn(CCNCc2ccc(OCC(N)=O)cc2)c1`, the “Percent Effect” value is -9.498%. For the compound `COCC(=O)N1C[C@H]2CN(Cc3csc(C)n3)C(=O)[C@H]2C1.O=C(O)C(F)(F)F`, the “Percent Effect” value came to -18.32%. The value for `NC(=O)c1cc(-c2cccc(C(=O)O)c2)cs1` was 7.533%; that for `CC(C)Nc1ncc(-c2csc(NC(=O)C[C@H]3COCCN3)n2)cn1` was 64.22%.

Turning to `COCc1cnc2n1CCN(C(=O)C1=CCCCC1)C2C` (stereo not drawn), the “Percent Effect” value was 2.775%. Consider `CN1CCCCC12Cc1ccccc1CN(C(=O)C1CCCC1)C2` (stereo not drawn), for which the “Percent Effect” value is 124.9%. The value for `Cn1ccnc1COc1ccc(CSc2nncn2C2CC2)cc1` was -10.32%; that for `Cc1nn(C)c(N2CCOCC2)c1CNC1CCS(=O)(=O)C1` (stereo not drawn) was -13.17%. Regarding `O=C(c1csc(-c2ccco2)n1)N(CC1CCOC1)C1CC1` (stereo not drawn), the “Percent Effect” value is -4.102%. For `Cc1cnnn1Cc1nnn2c1CN(Cc1ccccn1)CCC2.O=C(O)C(F)(F)F` the value was -8.238%; for `COCCC(=O)N1CCC(c2cc(O)n(C)n2)C1` (stereo not drawn), 94.23%.

Take `O=C(O)C(F)(F)F.O=C(O)C(F)(F)F.c1nc2n(c1CN1CCCCC1)CCN(C1CCOC1)CC2` (stereo not drawn): the “Percent Effect” value came out at 7.057%. On to `CCC(=O)N1CCC(c2nc(N3CCCC3)ncc2S(C)(=O)=O)CC1`, for which the “Percent Effect” value turned out to be 99.88%. For `CCOC(C)c1nc(Cn2cc(C(=O)NC)ccc2=O)cs1` (stereo not drawn), the “Percent Effect” value was determined as -7.956%.
